According to PubChem BioAssay AID463173 (ICCB-Longwood Screening Facility, Harvard Medical School, 2010):
Out of some 52,000 compounds screened, about 1,700 (3.3%) were called active. This is one part of a sample in which actives are shown more often than they occur. Unmarked numbers belong to inactive results. Cut-off read from the data, not from the text of the source: active = survival mostly below about 52% (no sharp cut-off); inactive = mostly above about 56%.

The compounds below were run on Wild type (assay: S. aureus survival, RN4220 and DeltatarO strains – OD600, teichoic acid synthesis inhibitors, primary screen (AID 463173)). Conditions: S. aureus RN4220 wild type/DeltatarO growth, OD600, 18 h, active compounds read low, screened at 18.75 µg/mL (by protocol).

Structure (SMILES) | survival
Cc1nc2sc(C(=O)NCc3ccc(Cl)cc3)c(NC(=O)c3ccccc3)c2c(C)c1C | 86%
Clc1ccc(-c2nc3ccccn3c2Nc2ccc3c(c2)OCCO3)s1 | 79%
COc1ccc(NC(=O)Cn2c(=O)n(Cc3nc(C)no3)c(=O)c3cc4c(cc32)OCO4)cc1OC | 70%
CCc1cnc2c(c1SCC(=O)NCc1ccc(C)cc1)c(=O)n(C)c(=O)n2C | 67%
Cc1cc(Cl)ccc1NS(=O)(=O)c1c(C(=O)N2CCC(C)CC2)c(C)n(C)c1C | 14% (active)
CCOC(=O)c1noc2nc(C)n(CC(=O)Nc3ccccc3F)c(=O)c12 | 124%
CC1=C(C(=O)NCCc2ccc(Cl)cc2)C2(CCCCC2)OC1=O | 73%
CC(C)Cn1c(N2CCN(C(=O)Nc3ccc(Cl)cc3)CC2)nc2ccccc21 | 99%
COc1cc(C2CC(=O)Nc3c2c(=O)[nH]c2ncnn32)ccc1O (stereo unspecified) | 77%
Cc1ccc(NC(=O)c2c(NC(=O)C(F)(F)F)sc3c2CCCCC3)cc1 | -3% (active)
CC1CCc2nc3ncn(Cc4ccccc4F)c(=O)c3cc2C1 (stereo unspecified) | 53%
Cc1ccc(NC(=O)c2cc(S(=O)(=O)NCCC3=CCCCC3)ccc2F)cc1F | 82%
O=C(CSc1nnc(-c2ccncc2)n1-c1ccccc1)Nc1ccc(F)cc1 | 72%
O=C(Cc1ccc(Cl)cc1)NCCc1csc2nc(-c3ccccc3F)nn12 | 69%
Cc1ccc(-c2onc(C)c2C)cc1S(=O)(=O)NCc1ccco1 | 112%
Oc1cccc(C(Nc2ccccn2)c2ccc3cccnc3c2O)c1Cl (stereo unspecified) | 76%
CCOC(=O)c1cnc2ccc(OCC)cc2c1NCCN(C)C | 103%
CCOc1ccc(CCNC(=O)c2nn(-c3ccc(OC)c(Cl)c3)c(=O)c3c2c2ccccc2n3C)cc1OCC | 88%
Cc1ccc(CNC(=O)Nc2cc(C(=O)NCc3cccc(F)c3)ccc2N2CCCC2)cc1 | 128%
Cc1ccc(-c2c(CN3CCN(c4cccc(C)c4)C(C)C3)csc2C)cc1 (stereo unspecified) | 90%
COC(=O)C1(C)NC(c2ccccc2C)C2C(=O)N(C)C(=O)C21 (stereo unspecified) | 98%
Cc1ccc(Nc2c(-c3ccccc3O)nc3ccc(Br)cn23)cc1 | 101%
CC(C)c1ccccc1NC(=O)CC(C)(C)C | 121%

Structure (SMILES) | survival
Cc1oc(-c2ccc(C(=O)NCc3ccccc3)cc2)nc1CN1CCc2ccccc21 | 80%
COc1ccc2cc(C(=O)NCc3ccc4c(c3)CCN4C(=O)c3ccccc3)[nH]c2c1 | -3% (active)
CCOc1ccc(NCc2nc3ccccc3n2CCOc2ccc(C)cc2)cc1 | -20% (active)
COC(=O)c1cc(S(=O)(=O)NCC2CCN(Cc3cccc(F)c3)CC2)c[nH]1 | 90%
CN(C)CCNC(=O)c1ccc(Cn2c(=O)c3cccn3c3cccnc32)cc1 | 89%
CCn1c(N2CCN(C(=O)Nc3ccc(Cl)c(C(F)(F)F)c3)CC2)nc2ccccc21 | 0% (active)
CCN(c1ccccc1)S(=O)(=O)c1ccc(NC(=O)c2nc(S(C)(=O)=O)ncc2Cl)cc1 | 0% (active)
CC(=O)NC1CC(=O)N(c2ccc3c(c2)OCCO3)C1 (stereo unspecified) | 66%
Cc1cc(C)c(Cn2c3ccccc3c3cnn(CC(=O)N4CCCCCC4)c(=O)c32)c(C)c1 | 1% (active)
COC(=O)c1c(NC(=O)CCCOc2ccc(C)cc2)sc2c1CCCC2 | 3% (active)
CCOc1ccc(-c2cc(CCCC(=O)NCCc3cc(OC)c(OC)c(OC)c3)no2)cc1 | 59%
CCC1CCCCN1CC(=O)N1CCCc2c1c(=O)oc1ccc(OCc3ccccc3)cc21 (stereo unspecified) | 3% (active)
Cc1cc(C)cc(NC(c2cccc(Cl)c2)c2nnc(-c3ccccc3)o2)c1 (stereo unspecified) | 91%
COc1cccc(NC(=O)N(Cc2c[nH]c3ccccc23)C2CCCCCC2)c1 | 63%
CCN(CC)C(=O)c1c(NC(=O)c2cccc(C)c2)sc2c1CCC(C)C2 (stereo unspecified) | 2% (active)
COc1ccccc1N1CCN(c2ncnc3c2nnn3C)CC1 | 129%
CCOc1ccc(-n2c(SCC(=O)Nc3cc(C)ccc3C)nc3c([nH]c4ccccc43)c2=O)cc1 | 59%
CCN(C(=O)CSc1nc2ccccc2n1CC(=O)Nc1ccc(F)cc1F)c1ccccc1 | 73%
CCN(CC)C(=O)CSc1nc2cc3c(cc2c(=O)n1CCCCCC(=O)NCc1ccc(OC)cc1)OCO3 | -3% (active)
CCOc1ccc(NC(=O)Cn2c(=O)n(Cc3ccccc3)c(=O)c3sc4ccccc4c32)cc1 | 78%
COc1ccc(S(=O)(=O)c2cnc3ccc(Cl)cc3c2N2CCCCC2C)cc1 (stereo unspecified) | 23%
CC(C)CCNC(=O)Nc1ccc2c(c1)N(C)C(=O)c1ccccc1S2 | 135%
O=C(Nc1cccnc1Cl)c1cc(-c2ccc(Cl)cc2)on1 | 83%

Structure (SMILES) | survival
CCCn1nc(NC(=O)c2cccc(Cl)c2)c2cc3cccc(C)c3nc21 | 87%
COCCN1C(=O)c2[nH]nc(-c3cc(C)ccc3O)c2C1c1ccc(C(C)C)cc1 (stereo unspecified) | 11% (active)
Cc1cc(C)cc(NC(=O)CN2C(=O)COc3ccc(S(=O)(=O)Nc4ccccc4)cc32)c1 | 98%
CCCN(C(=O)Cc1nc(-c2ccc(OC)cc2)no1)c1ccccc1C | 87%
Cc1ccc(-c2nc3ccccc3[nH]2)cc1NC(=O)COc1ccc(Cl)cc1Cl | 45%
Cc1cccc(CNC(=O)Cn2ccc3cc(S(=O)(=O)N4CCC(C)CC4)ccc32)c1 | 67%
Cc1nn2c(-c3ccccc3)cc(-c3ccccc3)nc2c1-c1ccc(Cl)cc1 | 86%
CC(C)CCNC(=O)c1cc2cc(S(=O)(=O)N3CCCCC3)ccc2n1C | 74%
Cc1ccc(CNC(=O)Cn2ncc3c([nH]c4ccc(C)cc43)c2=O)cc1 | 79%
O=C(Nc1ccc(Br)cc1F)N1CCC(CN2CCc3ccccc3C2)CC1 | 63%
CCOC(=O)c1c(C)c(-c2ccccc2)n(CC(=O)Nc2ccc(OCC)cc2)c1C | 82%
COc1ccc(Cn2ccc3nc(C)c(C(=O)Nc4ccc(OC)cc4)cc3c2=O)cc1 | 85%
COc1ccccc1-c1cc(C(=O)Nc2sc3c(c2C#N)CCCC3)no1 | 140%
CC(C)CCN(Cc1ccco1)C(=O)c1cc2c(s1)-c1ccccc1OC2 | 7% (active)
Cc1ccc(-c2nc(CCNC(=O)C(=O)Nc3ccc(C)c(Cl)c3)cs2)cc1 | 47%
CCOC(=O)c1ccc(N2C(=O)c3n[nH]c(-c4ccco4)c3C2c2ccc(O)cc2)cc1 (stereo unspecified) | 67%
CC(C)=NNC(=O)c1nnn(-c2nonc2N)c1CN1CCOCC1 | 108%
COc1cccc(OCc2nc3ccccc3n2Cc2ccccc2)c1 | 86%
CN(CC(=O)NCc1ccccc1)S(=O)(=O)c1ccc2[nH]c3c(c2c1)CCCC3 | 72%
Cc1ccn2c(Nc3ccccc3C)c(-c3cccnc3)nc2c1 | 71%
COc1ccc(Nc2nc(-c3ccccc3)c3cc(Br)ccc3n2)cc1 | 37%
CCOc1ccccc1CNC(=O)c1ccc2c(c1)N(Cc1ccc(C)cc1)CCS2 | 79%
CCOC(=O)c1cccc(NC(=O)NCc2cccn2Cc2ccccc2)c1 | 123%

Structure (SMILES) | survival
CCN(CC)c1ccc(NC(=O)CCc2nc3cccnc3n2Cc2cccs2)c(C)c1 | 73%
Cc1nc2nc(SCC(=O)NCCc3ccc(Cl)cc3)nn2c(C)c1Cc1ccccc1 | 56%
CCOc1ccc(NC(=O)C(=O)NCCc2csc3nc(-c4ccccc4F)nn23)cc1 | -3% (active)
CCn1c(SCC(=O)OC2CCCCC2)nnc1-c1ccc(OC)cc1 | 113%
Cc1cc(C)n2c(Nc3cccc(C(F)(F)F)c3)c(-c3ccsc3)nc2n1 | 89%
COC(=O)c1c(NC(=O)CCCOc2ccccc2)sc2c1CCC(C)C2 (stereo unspecified) | 20%
Cc1cccc(-c2nc3c4ccccc4nc(NCc4ccccc4Cl)n3n2)c1 | 163%
CCCCNC(=O)C(CC)Sc1nc2ccccc2c(=O)n1CCc1ccc(OC)c(OC)c1 (stereo unspecified) | 127%
CCOC(=O)C1CCCN(C(=O)c2ccc(-n3ccc4ccccc43)s2)C1 (stereo unspecified) | -3% (active)
Cc1ccc(CN2CCCn3nc(C(=O)NCCc4ccccc4C)cc3C2=O)cc1 | 79%
CC(=O)N1CCC2(CC1)OC(=O)C(C)=C2C(=O)Nc1cccc(Cl)c1C | 82%
CNS(=O)(=O)c1cn(CC(=O)N2CCN(c3ccc(OC)cc3)CC2)cc1S(=O)(=O)NC | 69%
Cc1ccc(Sc2c(C)nn(C(=O)c3ccc(Cl)cc3)c2C)cc1 | 2% (active)
Cc1ccc(-n2cnc3ccccc3c2=O)cc1C | 89%
COc1ccc(CNC(=O)C2CCN(c3nc4ccccc4[nH]3)CC2)cc1OC | 47%
Cc1cccc(-c2noc(CN(C(=O)c3ccccc3Cl)C(C)C)n2)c1 | 86%
CCOc1ccc(-c2oc3cc(Cl)ccc3c(=O)c2O)cc1OC | 103%
CCOc1ccc(CNS(=O)(=O)c2ccc3[nH]c(=O)ccc3c2)cc1 | 80%
CCOc1ccc(NC(=O)N2CCC(CN3CCCCCC3)CC2)cc1 | 111%
COc1cccc(-c2nc(CS(=O)CC(=O)N3CCN(c4cccc(C(F)(F)F)c4)CC3)c(C)o2)c1 (stereo unspecified) | -2% (active)
CC(C)CNS(=O)(=O)c1ccccc1 | 120%
COc1ccc(NC(=O)CSc2nnc(N)s2)cc1 | 73%
